Test results reported in PubChem BioAssay.
Inconclusive results are not listed. Calls of active or inactive are those of the source.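 How the source made its calls, unless noted: active means normalized viability below 100% at a tested concentration; inactive means the rest.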

Columns and labels:
[1] = growth inhibition of DIPG glioma cells, dose response, cell-based, SU-DIPG-XVII, MIPE5.0, CellTiter-Glo, qHTS (AID 1347060; cut-off not given, nearly all actives have AC50 up to about 26 µM;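 further: cells exposed to compound for 48 hours before viability readout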); conditions: SU-DIPG-XVII viability, CellTiter-Glo ATP luminescence
[2] = growth inhibition of DIPG glioma cells, dose response, cell-based, JHH-DIPG-1, MIPE4.0, CellTiter-Glo, qHTS (AID 1347062; cut-off not given, nearly all actives have AC50 up to about 27 µM;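 further: cells exposed to compound for two days before readout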); conditions: JHH-DIPG-1 viability, CellTiter-Glo ATP luminescence
[3] = growth inhibition of DIPG glioma cells, dose response, cell-based, SU-DIPG-IV, MIPE4.0, CellTiter-Glo, qHTS (AID 1347063; cut-off not given, nearly all actives have AC50 up to about 30 µM;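 further: compound exposure lasted 48 hours before the viability readout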); conditions: SU-DIPG-IV viability, CellTiter-Glo ATP luminescence
[4] = viability loss in pontine glioma line – cell-based, SU-DIPG-XXV, MIPE5.0, CellTiter-Glo, qHTS, dose response (AID 1347065; cut-off not given, nearly all actives have AC50 up to about 26 µM;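 further: cells exposed to compound for 48 hours before ATP readout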); conditions: CellTiter-Glo ATP luminescence
[5] = SU-DIPG-VI glioma cell viability, MIPE4.0 library, CellTiter-Glo luminescence, qHTS (AID 1347066; cut-off not given, nearly all actives have AC50 up to about 30 µM;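 further: cells exposed to compound for 48 hours before readout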); conditions: CellTiter-Glo ATP luminescence
[6] = JHH-DIPG-1 glioma cell viability, MIPE5.0 library, CellTiter-Glo luminescence, qHTS (AID 1347067; cut-off not given, nearly all actives have AC50 up to about 26 µM;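 further: cells exposed to compound for 48 hours before readout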); conditions: JHH-DIPG-1 glioma viability, CellTiter-Glo ATP luminescence
[7] = SU-DIPG-XXV glioma cell viability, MIPE5.0 library, qHTS (AID 1347068; cut-off not given, nearly all actives have IC50 up to about 30 µM;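 further: cells exposed to compound for 48 hours before viability readout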)
[8] = sensitizers of A549 cells to miR-34 induction, primary screen, imaging, A549 dox-inducible miR-34, nuclei and caspase counts (AID 1347080;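 active means compounds whose cell count with miR-34 switched on is under 0.7 times the count with it off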); conditions: A549 miR-34 inducible, Hoechst nuclei count, 48 h
[9] = modifiers of HSF1 nuclear foci, imaging, Selleck Cancer Library (AID 1347162; in the data active means plate-normalised HSF1 focus index below about 0.46); conditions: human cells, at 10 µM; SSMD: measured here: HSF1 foci SSMD mean; cell count: measured here: cell number; plate-normalised HSF1 focus index: stronger effect = lower value
[10] = survival rescue of mitochondrial mutant cells in low glucose, primary screen, MELAS cybrids, Rieske KO mouse fibroblasts, CellTiter-Glo (AID 1508586;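 active means mean z-score across replicates of 1.96 or higher in either the MELAS or the Rieske mutant cell line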;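 further: z relative to plate mean and SD of compound and empty wells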)
[11] = ovarian cancer cell viability with rucaparib, profiling panel, oncology-focused library, rucaparib conditional (AID 1508598); conditions: patient-derived ovarian cancer cells, CellTiter-Glo viability, 144 h, stronger effect = lower value
[12] = growth inhibition of DIPG glioma cells, dose response, cell-based, SU-DIPG-XIII, MIPE5.0, CellTiter-Glo, qHTS (AID 1347064; cut-off not given, nearly all actives have AC50 up to about 23 µM;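 further: cells exposed to compound for 48 hours before the viability read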); conditions: SU-DIPG-XIII viability, CellTiter-Glo ATP luminescence

O=C(NC1CCNCC1)c1[nH]ncc1NC(=O)c1c(Cl)cccc1Cl
-1.14: z-score ([10]; Rieske KO mouse fibroblast survival, CellTiter-Glo 72 h)
0.925: fold change ([8]; measured here: relative caspase fold change +Dox/-Dox)
1260: cell count ([8]; measured here: total cells without miR-34 induction)
-4.94: SSMD [9]
active: AC50 [1] 6.61 µM | AC50 [2] 0.418 µM | AC50 [3] 0.935 µM | AC50 [4] 7.42 µM | AC50 [6] 1.86 µM | IC50 [7] 4.68 µM | viability ([11]; at 0.000305 µM, OCI-P5x cells, with rucaparib 20 µM, 100% = cells with rucaparib alone) 89.7% | viability ([11]; at 0.000305 µM, OCI-P5x cells, without rucaparib) 97.4% | viability ([11]; at 0.00122 µM, OCI-P5x cells, with rucaparib 20 µM, 100% = cells with rucaparib alone) 95.9% | viability ([11]; at 0.0195 µM, OCI-P5x cells, with rucaparib 20 µM, 100% = cells with rucaparib alone) 96.7% | viability ([11]; at 0.0195 µM, OCI-P5x cells, without rucaparib) 99% | viability ([11]; at 0.0781 µM, OCI-P5x cells, with rucaparib 20 µM, 100% = cells with rucaparib alone) 93.7% | viability ([11]; at 0.0781 µM, OCI-P5x cells, without rucaparib) 89.4% | viability ([11]; at 0.313 µM, OCI-C5x cells, with rucaparib 10 µM, 100% = cells with rucaparib alone) 86.2% | viability ([11]; at 0.313 µM, OCI-C5x cells, without rucaparib) 99.6% | viability ([11]; at 0.313 µM, OCI-P5x cells, with rucaparib 20 µM, 100% = cells with rucaparib alone) 88% | viability ([11]; at 0.313 µM, OCI-P5x cells, without rucaparib) 78.2% | viability ([11]; at 1.25 µM, OCI-C5x cells, with rucaparib 10 µM, 100% = cells with rucaparib alone) 10.3% | viability ([11]; at 1.25 µM, OCI-C5x cells, without rucaparib) 13.9% | viability ([11]; at 1.25 µM, OCI-P5x cells, with rucaparib 20 µM, 100% = cells with rucaparib alone) 20.4% | viability ([11]; at 1.25 µM, OCI-P5x cells, without rucaparib) 15.8% | viability ([11]; at 5 µM, OCI-C5x cells, with rucaparib 10 µM, 100% = cells with rucaparib alone) 13% | viability ([11]; at 5 µM, OCI-C5x cells, without rucaparib) 12.2% | viability ([11]; at 5 µM, OCI-P5x cells, with rucaparib 20 µM, 100% = cells with rucaparib alone) 17.1% | viability ([11]; at 5 µM, OCI-P5x cells, without rucaparib) 14%
inactive: outcome [5] | fold change ([8]; stronger effect = lower value, cell number ratio, induced over uninduced) 1.06 | plate-normalised HSF1 focus index [9] 0.823 | z-score ([10]; MELAS cybrid survival, CellTiter-Glo 48 h, stronger effect = higher value) 0.31 | viability ([11]; at 0.000305 µM, OCI-C5x cells, with rucaparib 10 µM, 100% = cells with rucaparib alone) 126% | viability ([11]; at 0.000305 µM, OCI-C5x cells, without rucaparib) 105% | viability ([11]; at 0.00122 µM, OCI-C5x cells, with rucaparib 10 µM, 100% = cells with rucaparib alone) 116% | viability ([11]; at 0.00122 µM, OCI-C5x cells, without rucaparib) 113% | viability ([11]; at 0.00122 µM, OCI-P5x cells, without rucaparib) 103% | viability ([11]; at 0.00488 µM, OCI-C5x cells, with rucaparib 10 µM, 100% = cells with rucaparib alone) 118% | viability ([11]; at 0.00488 µM, OCI-C5x cells, without rucaparib) 117% | viability ([11]; at 0.00488 µM, OCI-P5x cells, with rucaparib 20 µM, 100% = cells with rucaparib alone) 103% | viability ([11]; at 0.00488 µM, OCI-P5x cells, without rucaparib) 105% | viability ([11]; at 0.0195 µM, OCI-C5x cells, with rucaparib 10 µM, 100% = cells with rucaparib alone) 110% | viability ([11]; at 0.0195 µM, OCI-C5x cells, without rucaparib) 118% | viability ([11]; at 0.0781 µM, OCI-C5x cells, with rucaparib 10 µM, 100% = cells with rucaparib alone) 108% | viability ([11]; at 0.0781 µM, OCI-C5x cells, without rucaparib) 118%
7300: cell count [9]
1340: cell count ([8]; measured here: total cells with miR-34 induction, stronger effect = lower value)

COc1cc2c(NC3CCN(C(C)C)CC3)nc(C3CCCCC3)nc2cc1OCCCN1CCCC1
active: AC50 [1] 23.5 µM | AC50 [2] 8.33 µM | AC50 [3] 18.7 µM | AC50 [4] 20.9 µM | IC50 [7] 23.5 µM

CN(C)CCCN=c1c2ccccc2n(C)c2[nH]c(=O)n(C)c(=O)c12
inactive: plate-normalised HSF1 focus index [9] 0.997
-0.045: SSMD [9]
active: AC50 [1] 29.5 µM | AC50 [2] 8.33 µM | AC50 [3] 14.8 µM | AC50 [12] 26.3 µM
6580: cell count [9]

O=C(c1ccc(/C=C/c2n[nH]c3ccccc23)cc1)N1CCNCC1
active: AC50 [1] 5.9 µM | AC50 [2] 23.5 µM | AC50 [12] 8.33 µM | AC50 [4] 4.68 µM

CC/C(=C(/c1ccc(O)cc1)c1ccc(OCCNC)cc1)c1ccccc1
active: AC50 [1] 2.63 µM | AC50 [2] 23.5 µM | AC50 [12] 9.34 µM | AC50 [4] 3.32 µM | AC50 [5] 26.4 µM

CCc1ccc(C(=O)Nc2cc(CN3CCN(C)CC3)cc(C(F)(F)F)c2)cc1C#Cc1cnc2ccnn2c1
active: AC50 [1] 14.8 µM | AC50 [2] 10.5 µM | AC50 [3] 7.43 µM | AC50 [4] 11.8 µM | AC50 [5] 16.6 µM | AC50 [6] 13.2 µM | IC50 [7] 14.8 µM
